Test results reported in PubChem BioAssay AID1347145 (National Center for Advancing Translational Sciences (NCATS), 2019).
Inconclusive results are not listed. Activity calls are given as the source filed them. Calls follow the shape of the dose curve; as a rule, active = well fitted inhibition curve with a large enough effect; inconclusive = small, poorly fitted or top-dose-only effect; inactive = no such curve, though single readings can be large or run the other way.

target: N-terminal Xaa-Pro-Lys N-methyltransferase 1 (Homo sapiens) (UniProt Q9BV86); experiment: qHTS Assay for Inhibitors of N-terminal methyltransferase 1 (NTMT1): MTaseGlo Assay Confirmatory Screen, Round 1; conditions: Recombinant NTMT1, MTase-Glo SAH luminescence; series mostly up to 57.1 µM
Sequence (Q9BV86 whole entry, looked up): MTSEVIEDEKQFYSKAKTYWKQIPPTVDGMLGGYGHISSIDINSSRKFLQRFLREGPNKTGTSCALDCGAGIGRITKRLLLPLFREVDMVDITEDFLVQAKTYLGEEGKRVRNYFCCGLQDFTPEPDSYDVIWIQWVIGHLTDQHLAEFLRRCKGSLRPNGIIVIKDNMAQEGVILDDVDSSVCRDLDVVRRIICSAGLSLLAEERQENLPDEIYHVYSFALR
Description: Assay Submitter (PI): Rong Huang Ph.D, Purdue University, West Lafayette, IN 47907 The N-terminal methytransferase 1 is the first methyltransferase that methylates protein alpha-N-amines and plays an important role in regulating cell mitosis, chromatin interactions and DNA repair. It is observed to be over-expressed in various cancer patient tissues like malignant melanoma and colorectal cancer tissues. Knockdown of NTMT1 in cancer cells causes cell mitotic defects and enhances sensitivity to DNA damaging chemotherapeutics. […] These critical cellular processes in which NTMT1 is implicated, coupled with emerging links to cellular dysfunction, strengthen the inference that NTMT1 is a compelling novel anticancer target. Progress have been made in understanding the molecular properties of NTMT1 and the biological consequences of protein alpha-N-terminal methylation, but there are no specific small molecule probes available for NTMT1 to fully characterize its MTase activity. To address this unmet need, a panel of assay is created and established to enable quantitative high-throughput screening (qHTS) for novel, potent, and selective small molecule NTMT1 inhibitors. Two orthogonal qHTS that use different reagents (ThioGlo vs. MTaseGlo) are developed for primary robotic screening against the NCATS chemical library of more than 400,000 small molecules. Identified inhibitors are reacquired, validated, and further characterized. MTaseGlo Assay is a luminescence screen that measure the activity of methyltransferases based on the reaction product S-adenosyl homocysteine (SAH). The substrate SAM is converted to SAH upon enzyme activation. MTase-Glo reagent and detection solution convert SAH to ATP and measure the light from the luciferase reaction. […] Early Translation Branch (ETB) National Center for Advancing Translational Sciences (NCATS) National Institute of Health (NIH)
Materials: NTMT1 enzyme, substrate SPKRIA, control peptide RCC1-6 is provided by the Huang laboratory. MTaseGlo Assay: In brief, 3 µL of enzyme mixture (final concentrations of 125 nM and 100 µM for NTMT1 and SAM, respectively) into all wells of a 1,536-well solid-bottom white plate (Greiner Bio One, Monroe, NC). 23 nL of DMSO or Ac-RCC1-10 (final concentration range 234 nM to 143 microM) was transferred via Wako Pin-tool (Wako Automation, Richmond, VA) and incubated (RT) for ~15 minutes. Next, 1 µL of substrate (final concentration 1 µM) or buffer was dispensed, and the reaction proceeded for 30 minutes (RT, protected from light) followed by a 1 microL addition of [5X] MTase-Glo Reagent(R). Samples were incubated (RT, protected from light) for 30 minutes to allow for SAH to be converted to ADP, followed by a 5 microL addition of [1X] MTase-Glo Detection Solution(R) to allow for ADP to be converted to ATP, which was then detected with a luciferase reaction. Samples were centrifuged for 15 seconds at 1,000 RPM's, followed by a RT incubation for 30 minutes. Plates were then read using Luminescence optics on a ViewLux detector. Data were normalized to no-enzyme (0% activity) and no-inhibitor (DMSO; 100%) controls, and the resulting percent inhibition data were fitted to a 4-parameter Hill equation using Graphpad Prism.

Potency, inactive:
Nc1ncnc2c1ncn2[C@@H]1O[C@H](C(=O)NC2CC2)[C@@H](O)[C@H]1O
C[S+](CC[C@H](N)C(=O)O)C[C@H]1O[C@@H](n2cnc3c(N)ncnc32)[C@H](O)[C@@H]1O (stereo not given in full)
Nc1ncnc2c1ncn2[C@@H]1O[C@H](COP(=O)(O)OP(=O)(O)O)[C@@H](O)[C@H]1O
NCCNC(=O)Cc1ccc(NC(=O)Cc2ccc(Nc3ncnc4c3ncn4[C@@H]3O[C@H](CO)[C@@H](O)[C@H]3O)cc2)cc1
C[C@H](Cc1ccccc1)Nc1ncnc2c1ncn2[C@@H]1O[C@H](CO)[C@@H](O)[C@H]1O
COC1C(CO)OC(n2cnc3c(=O)[nH]cnc32)C1O (stereo not given)
CNC(=O)[C@H]1O[C@@H](n2cnc3c(NCc4ccc(N)cc4)ncnc32)[C@H](O)[C@@H]1O
CCNc1nc(N2CCCN(C)CC2)nc2cc(OC)c(OC)cc12
COc1cc2c(NC3CCN(C)CC3)nc(N3CCCN(C)CC3)nc2cc1OCCCN1CCCC1
CCN(CC)c1nc(NC2CCN(C)CC2)c2cc(OC)c(OC)cc2n1
Nc1ncnc2c1ncn2[C@@H]1O[C@H](COP(=O)(O)O)[C@@H](O)[C@H]1O
CCN(c1cc(-c2ccc(CN3CCOCC3)cc2)cc(C(=O)NCc2c(C)cc(C)[nH]c2=O)c1C)C1CCOCC1
COc1cc2nc(N3CCOCC3)nc(NC3CCN(Cc4ccccc4)CC3)c2cc1OC
OC[C@H]1O[C@@H](n2cnc3c(Nc4ccccc4)ncnc32)[C@H](O)[C@@H]1O
COc1cc2c(NC3CCN(C4CCCCC4)CC3)nc(N3CCCCCC3)nc2cc1OCCCN1CCCCC1
CNc1nc(NC2CC2)c2cc(OC)c(OC)cc2n1
C[S+](CCC(N)C(=O)O)CC1O[C@@H](n2cnc3c(N)ncnc32)C(O)C1O (stereo not given in full)
CNC(=O)[C@H]1O[C@@H](n2cnc3c(N)ncnc32)[C@H](O)[C@@H]1O
CCN(c1cc(C#CCN2CCOCC2)cc(C(=O)NCc2c(C)cc(C)[nH]c2=O)c1C)C1CCC(N(C)CCOC)CC1 (stereo not given)
Nc1ncnc2c1ncn2[C@@H]1O[C@H](CSCC[C@H](N)C(=O)O)[C@@H](O)[C@H]1O
COCCCCOc1cc2nc(N3CCCN(C)CC3)nc(NC3CCN(C)CC3)c2cc1OC
COc1cc2nc(NC3CCN(C)CC3)nc(NC3CCN(C)CC3)c2cc1OC
Nc1nc(Cl)nc2c1ncn2[C@@H]1O[C@H](CO)[C@@H](O)[C@H]1O
COc1cc2c(NC3CCN(C(C)C)CC3)nc(N3CCCN(C)CC3)nc2cc1OCCCN1CCCC1
Nc1nc2c(ncn2[C@@H]2O[C@H](CO)[C@@H](O)[C@H]2O)c(=O)[nH]1
CNc1ncnc2c1ncn2[C@H]1C[C@H](O)[C@@H](CO)O1
CNc1ncnc2c1ncn2[C@@H]1O[C@H](CO)[C@@H](O)[C@H]1O
C[C@H](Cc1ccccc1)Nc1ncnc2c1ncn2[C@@H]1O[C@H](CO)C(O)[C@H]1O (stereo not given in full)
CCCN(C)CCCOc1cc2nc(N3CCCN(C)CC3)nc(NC3CCN(C)CC3)c2cc1OC
COc1cc2nc(N3CCCCC3)nc(NC3CCN(Cc4ccccc4)CC3)c2cc1OC
COc1cc2c(NC3CCN(C)CC3)nc(N3CCCN(C)CC3)nc2cc1OCCN(C)C
Nc1ncnc2c1ncn2[C@@H]1O[C@H](COP(=O)(O)O)[C@@H](O)[C@@H]1O
Nc1nc(Nc2ccccc2)nc2c1ncn2[C@@H]1O[C@H](CO)C(O)[C@H]1O (stereo not given in full)
O=c1[nH]cnc2c1ncn2[C@@H]1O[C@H](CO)[C@@H](O)[C@H]1O
COc1cc2c(NC3CCN(C)CC3)nc(N3CCN(C)CC3)nc2cc1OCCOCCN(C)C
COc1cc2nc(N3CCN(C)CC3)nc(NC3CCCC3)c2cc1OC
COc1cc2nc(NCCN(C)C)nc(NC3CC3)c2cc1OC
CC[C@H](C)n1cc(C)c2c(C(=O)NCc3c(C)cc(C)[nH]c3=O)cc(-c3ccc(N4CCNCC4)nc3)cc21
Nc1nc(Cl)nc2c1ncn2[C@@H]1O[C@H](COP(=O)(O)OP(=O)(O)OP(=O)(O)O)C(O)[C@H]1O (stereo not given in full)
C/C(=C\CNc1ncnc2c1ncn2[C@@H]1O[C@@H](CO)[C@@H](O)[C@H]1O)CO
